Assay [1] concerns Plasmodium falciparum Sir2 (PF13_0152, Sir2A). In words: pfSir2 binders on small-molecule microarrays, primary screen, biochemical, small-molecule microarray, 635 nm fluorescence (AID 1098).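 Further: score merges spot fluorescence intensity with its signal-to-noise ratio.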 The settings on record: small-molecule microarray binding, fluorescence 635 nm; higher = more signal.
The nature of assay [2]: small-molecule microarray binders of probe aDKK1, primary screen, biochemical, biotinylated probe, 635/667 nm fluorescence (AID 1099).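 Further: score merges 667nm spot fluorescence with signal to noise across triplicate slides.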 The settings on record: higher = more signal.
Assay [3] is described as follows: small-molecule microarray binders of probe aCHRDL2, primary screen, biochemical, biotinylated probe, 635/667 nm fluorescence (AID 1100). The settings on record: higher = more signal.
A short description of assay [4]: splicing luciferase reporter signal modulators, primary screen, spliceosome inhibition project, cell-based, HEK293, splice +/- reporter (AID 1101).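 Further: HEK293 cells carrying a splicing-competent luciferase reporter gene; test concentration not given here.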 The following applies: luminescence, 24 h, higher = more signal, called active from +8 up or from −8 down. For orientation: In a reporter assay the amount or activity of a reporter protein is the signal.
Assay [5] addresses Fibroblast growth factor 10 (Homo sapiens) (UniProt O15520). The experiment in a line: FGF10 binders on small-molecule microarrays, primary screen, biochemical, small-molecule microarray, 635 nm fluorescence (AID 1102). The settings on record: FGF10 binding, fluorescence 635 nm, higher = more signal.
Assay [6] deals with glycogen synthase kinase-3 (GSK3A per assay name; protocol says GSK3B). In words: GSK3 binders on small-molecule microarrays, primary screen, biochemical, small-molecule microarray, 635 nm fluorescence, GSK3A (AID 1103). Further: the record names both GSK3A and GSK3B. The settings on record: small-molecule microarray binding, fluorescence 635 nm; higher = more signal.
Assay [7] addresses Epidermal growth factor receptor (Homo sapiens) (UniProt P00533). The experiment in a line: EGFR binders on small-molecule microarrays, primary screen, biochemical, small-molecule microarray, 635 nm fluorescence (AID 1104).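 Further: score merges 667 nm emission intensity with spot signal to noise over triplicate slides.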 The following applies: EGFR binding, higher = more signal.
Assay [8] addresses Follistatin-related protein 3 (Homo sapiens) (UniProt O95633). The experiment in a line: FSTL3 binders on small-molecule microarrays, primary screen, biochemical, small-molecule microarray, 635 nm fluorescence (AID 1105).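 Further: score merges emission near 667 nm and signal to noise per printed spot across three slides.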 The following applies: FSTL3 binding, higher = more signal.
Assay [9] deals with Dickkopf-related protein 1 (Homo sapiens) (UniProt O94907). In words: DKK1 binders on small-molecule microarrays, primary screen, biochemical, small-molecule microarray, 635 nm fluorescence scan (AID 1106).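 Further: score merges emission near 667 nm with signal to noise over three replicate slides.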 The following applies: DKK1 binding, higher = more signal.
Sequence of Dickkopf-related protein 1 (Homo sapiens) (O94907 whole entry, looked up): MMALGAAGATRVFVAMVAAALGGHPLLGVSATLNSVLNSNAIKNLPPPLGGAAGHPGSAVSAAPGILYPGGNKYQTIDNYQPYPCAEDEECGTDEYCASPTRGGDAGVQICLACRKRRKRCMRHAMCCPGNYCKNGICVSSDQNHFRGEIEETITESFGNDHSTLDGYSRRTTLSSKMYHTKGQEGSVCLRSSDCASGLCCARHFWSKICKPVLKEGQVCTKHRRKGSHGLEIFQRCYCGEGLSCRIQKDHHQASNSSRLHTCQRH
Assay [10] deals with Inhibin beta A chain (activin A). In words: INHBA (activin A) binders on microarrays, primary screen, biochemical, small-molecule microarray, 635 nm fluorescence scan (AID 1107).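 Further: mouse activin A protein probed at 4.33 µg/mL on printed slides; score merges bound-protein fluorescence near 667 nm with spot signal-to-noise.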 The settings on record: small-molecule microarray binding, higher = more signal.
In assay [11] the test system is Human papillomavirus type 1a protein E7 (residues 44-93). In words: HPV1a E7 fragment binders on microarrays, primary screen, biochemical, small-molecule microarray, residues 44-93, 635 nm fluorescence (AID 1108).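 Further: E7 fragment applied at 1 µg/mL in TBST for 1 h at 4 C; score combines spot fluorescence with its signal to noise ratio.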 The following applies: small-molecule microarray binding, fluorescence 635 nm; higher = more signal.
Assay [12] can be described thus: modulators of HCV replicon luciferase signal, primary screen, HCV replication inhibitor project, Huh7 cells, luciferase reporter (AID 1109).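 Further: huh7 hepatoma cells harbouring a luciferase neomycin HCV replicon reporter; luciferase luminescence as measure of HCV replicon replication; test concentration not given here.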 The settings on record: 48 h, higher = more signal. Background: In antiviral work, replicon cells carry a viral genome segment that copies itself.
Assay [13] deals with Left-right determination factor 2 (Homo sapiens) (UniProt O00292). In words: LEFTY2 binders on small-molecule microarrays, primary screen, biochemical, small-molecule microarray, 635 nm fluorescence scan (AID 1110). The settings on record: LEFTY2 binding, higher = more signal.
Sequence of Left-right determination factor 2 (Homo sapiens) (O00292 whole entry, looked up): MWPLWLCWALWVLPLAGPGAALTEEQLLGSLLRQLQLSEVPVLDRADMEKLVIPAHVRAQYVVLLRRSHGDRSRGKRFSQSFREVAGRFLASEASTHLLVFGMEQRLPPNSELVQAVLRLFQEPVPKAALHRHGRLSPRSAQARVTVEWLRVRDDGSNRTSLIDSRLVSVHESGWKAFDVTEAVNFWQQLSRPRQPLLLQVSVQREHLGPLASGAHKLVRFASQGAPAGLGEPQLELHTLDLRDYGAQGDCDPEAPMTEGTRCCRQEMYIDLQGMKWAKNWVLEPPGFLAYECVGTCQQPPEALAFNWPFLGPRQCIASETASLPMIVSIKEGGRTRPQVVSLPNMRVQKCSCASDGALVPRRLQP
Assay [14] addresses Calmodulin-1 (Homo sapiens) (UniProt P0DP23). The experiment in a line: CALM1 binders on microarrays, EGTA buffer, profiling panel, biochemical, small-molecule microarray, Cy5-labelled CALM1 (AID 1111).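 Further: labelled calmodulin applied in Tris saline Tween buffer holding calcium plus EGTA and DTT.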 The settings on record: Cy5-CALM1 binding fluorescence, higher = more signal.
For assay [15] the target is unchanged. The experiment in a line: calcium-bound CALM1 binders on microarrays, profiling panel, artefact control for SMM control-protein annotation, biochemical, small-molecule microarray, Cy5-labelled CALM1, plus calcium (AID 1112).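 Further: score merges spot fluorescence with signal to noise from triplicate slides.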 The settings on record: Cy5-CALM1 binding fluorescence, higher = more signal.
A short description of assay [16]: small-molecule microarray binders of probe aWnt5a, primary screen, biochemical, biotinylated probe, 635/667 nm fluorescence (AID 1113).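 Further: score merges 667 nm fluorescence intensity with signal-to-noise per printed feature.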 The following applies: higher = more signal.
The nature of assay [17]: small-molecule microarray binders of probe aShh, primary screen, biochemical, biotinylated probe, 635/667 nm fluorescence (AID 1114).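 Further: probe is biotin-labelled aShh protein from a stem cell growth factor screen; measures binding of labelled protein to compounds printed on the slide; score merges feature fluorescence at 667 nm with signal-to-noise.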 The settings on record: higher = more signal.
Assay [18] is described as follows: small-molecule microarray binders of probe aNog, primary screen, biochemical, biotinylated probe, 635/667 nm fluorescence (AID 1115).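 Further: probe is biotinylated aNog protein used at 0.15 µg/mL for 1 h at 4 C; z-score combines 667 nm fluorescence of each spot with its signal to noise.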 The settings on record: higher = more signal.
In assay [19] the target is Torsin-1A-interacting protein 1 (Homo sapiens) (UniProt Q5JTV8). In words: LAP1 binders from COS7 cell lysate, primary screen, small-molecule microarray, 635/667 nm fluorescence (AID 1116). The settings on record: COS7-hLAP1 lysate binding, 635 nm fluorescence, higher = more signal.
Sequence of Torsin-1A-interacting protein 1 (Homo sapiens) (Q5JTV8 whole entry, looked up): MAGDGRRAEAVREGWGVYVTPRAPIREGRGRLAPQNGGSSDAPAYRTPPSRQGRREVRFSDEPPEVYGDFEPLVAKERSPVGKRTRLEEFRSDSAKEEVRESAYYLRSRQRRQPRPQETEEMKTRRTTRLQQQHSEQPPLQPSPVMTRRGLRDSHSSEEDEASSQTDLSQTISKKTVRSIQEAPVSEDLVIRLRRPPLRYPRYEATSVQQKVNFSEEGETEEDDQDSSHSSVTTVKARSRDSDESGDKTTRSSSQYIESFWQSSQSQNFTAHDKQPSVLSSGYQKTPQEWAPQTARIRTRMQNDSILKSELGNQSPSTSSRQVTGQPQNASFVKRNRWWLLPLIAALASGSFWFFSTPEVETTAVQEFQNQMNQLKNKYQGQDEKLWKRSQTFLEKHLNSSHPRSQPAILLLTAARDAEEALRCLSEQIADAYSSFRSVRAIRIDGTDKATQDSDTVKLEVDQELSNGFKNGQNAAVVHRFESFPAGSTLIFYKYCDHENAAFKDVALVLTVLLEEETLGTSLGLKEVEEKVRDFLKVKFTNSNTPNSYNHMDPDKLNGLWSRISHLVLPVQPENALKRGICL
Assay [20] deals with Alpha-bungarotoxin (Bungarus multicinctus) (UniProt P60615). The experiment in a line: alpha-bungarotoxin binders on microarray, profiling panel, artefact control for SMM control protein annotation, biochemical, small-molecule microarray, Alexa647 label, 635/667 nm fluorescence (AID 1117). The following applies: alpha-BTX-A647 binding fluorescence, higher = more signal.
Sequence of Alpha-bungarotoxin (Bungarus multicinctus) (P60615 whole entry, looked up): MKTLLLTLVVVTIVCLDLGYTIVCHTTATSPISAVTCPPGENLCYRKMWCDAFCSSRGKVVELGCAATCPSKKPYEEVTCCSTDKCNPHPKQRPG

Values joined by “and” are separate entries in the source; they are usually repeats but may differ in a detail not shown here. Equal values may be shown once. Active and inactive are the calls of the source.

Sequence of Follistatin-related protein 3 (Homo sapiens) (O95633 whole entry, looked up): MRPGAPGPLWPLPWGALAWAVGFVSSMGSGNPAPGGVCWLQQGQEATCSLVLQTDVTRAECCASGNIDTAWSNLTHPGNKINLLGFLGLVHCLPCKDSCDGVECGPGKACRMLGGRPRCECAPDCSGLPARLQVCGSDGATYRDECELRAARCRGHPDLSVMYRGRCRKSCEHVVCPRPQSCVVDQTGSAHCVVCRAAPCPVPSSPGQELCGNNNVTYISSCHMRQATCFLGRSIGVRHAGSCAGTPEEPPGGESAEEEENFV
Sequence of Epidermal growth factor receptor (Homo sapiens) (P00533 whole entry, looked up): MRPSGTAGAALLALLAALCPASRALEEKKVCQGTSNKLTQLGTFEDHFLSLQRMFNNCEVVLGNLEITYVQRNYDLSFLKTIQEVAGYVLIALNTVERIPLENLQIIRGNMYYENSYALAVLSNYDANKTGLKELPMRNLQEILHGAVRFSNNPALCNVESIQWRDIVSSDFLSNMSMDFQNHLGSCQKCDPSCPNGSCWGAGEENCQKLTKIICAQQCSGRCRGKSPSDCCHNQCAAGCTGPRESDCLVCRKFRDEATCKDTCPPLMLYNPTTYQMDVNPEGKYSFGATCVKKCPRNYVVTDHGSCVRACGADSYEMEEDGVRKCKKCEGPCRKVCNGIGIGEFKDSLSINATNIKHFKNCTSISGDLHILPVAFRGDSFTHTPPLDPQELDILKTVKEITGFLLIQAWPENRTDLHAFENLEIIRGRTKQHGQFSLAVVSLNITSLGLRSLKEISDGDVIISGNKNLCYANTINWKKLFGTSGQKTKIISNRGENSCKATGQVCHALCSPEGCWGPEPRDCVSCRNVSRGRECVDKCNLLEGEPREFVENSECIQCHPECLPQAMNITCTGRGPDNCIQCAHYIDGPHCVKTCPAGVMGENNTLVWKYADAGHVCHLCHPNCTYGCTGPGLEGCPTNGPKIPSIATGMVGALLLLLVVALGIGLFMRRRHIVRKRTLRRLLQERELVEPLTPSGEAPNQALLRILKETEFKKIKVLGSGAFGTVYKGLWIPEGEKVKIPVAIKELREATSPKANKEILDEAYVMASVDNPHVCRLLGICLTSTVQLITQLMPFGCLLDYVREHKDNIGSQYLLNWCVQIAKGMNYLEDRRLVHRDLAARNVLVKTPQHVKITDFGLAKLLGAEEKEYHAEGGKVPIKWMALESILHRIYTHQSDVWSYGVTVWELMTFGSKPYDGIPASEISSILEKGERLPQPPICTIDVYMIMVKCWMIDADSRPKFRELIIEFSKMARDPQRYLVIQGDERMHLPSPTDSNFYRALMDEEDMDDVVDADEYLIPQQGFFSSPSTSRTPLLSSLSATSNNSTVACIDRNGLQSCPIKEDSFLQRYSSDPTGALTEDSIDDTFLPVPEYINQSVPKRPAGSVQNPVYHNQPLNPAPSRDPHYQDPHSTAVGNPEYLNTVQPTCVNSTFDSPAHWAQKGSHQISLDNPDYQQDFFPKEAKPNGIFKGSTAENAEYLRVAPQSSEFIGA
Sequence of Fibroblast growth factor 10 (Homo sapiens) (O15520 whole entry, looked up): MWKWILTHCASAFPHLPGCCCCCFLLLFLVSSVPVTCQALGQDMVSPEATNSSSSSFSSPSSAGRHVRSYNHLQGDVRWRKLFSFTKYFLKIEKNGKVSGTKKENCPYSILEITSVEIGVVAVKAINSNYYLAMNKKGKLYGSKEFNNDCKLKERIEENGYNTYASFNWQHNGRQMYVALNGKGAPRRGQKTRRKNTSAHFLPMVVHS

On to `CC(C)=NOC[C@@H](O)COCc1ccco1`, for which the composite z-score in assay [1] is 1.21; in assay [2] it was -0.254; in assay [3], -0.0658; in [5], -0.341; in assay [6], -1.15; in assay [7], -0.298. The composite z-score in assay [8] was -0.628; in [9], 0.421; in assay [10], 0.912; in [11], -1.92; in assay [13], -0.168; in assay [14], -0.614. Also, the composite z-score in assay [15] is -0.142; in assay [16], -0.172; in assay [17] it was -0.138; in assay [18], -0.342; in assay [19], -0.2; in assay [20], -1.1. The values for the z-score in assay [4] and in [12] were 0.638 (inactive) and 0.797, respectively.
On to `CO[C@H]1COC(=O)CC=C[C@@H](C)COC(=O)[C@H](CCSC)NC(=O)CC=C[C@@H]1C`, for which the composite z-score in assay [1] was 0.536 and 0.111; in [2] it was -0.51 and -0.591; in assay [3], -1.59 and -2.05; in [5], 1.12 and 1.16; in assay [6], 1.29 and 1.3; in [7], 1.28 and 1.69. The composite z-score in assay [8] is 1.57 and 1.49; in assay [9], 2.29 and 2.22; in [10], 0.626 and -0.119; in assay [11], -0.467 and -0.849; in assay [13] it was 1.6 and 1.71; in assay [14], -0.957 and -2.78. The composite z-score is -1.75 and -3.46 in assay [15]; -0.136 and -0.197 in [16]; -0.138 and -0.34 in assay [17]; -0.385 and -0.754 in assay [18]; 0.995 and 0.363 in [19]; -0.933 and -1.69 in [20]. Also, the z-score in assay [4] was 0.191 (inactive) and -0.244 (inactive); in assay [12] it was -0.0216 and -0.567.
In the case of `C=C[C@@H](OC)[C@H](O)c1ccc(O)c(F)c1`, the composite z-score was 0.767 and -0.815 in assay [1]; -0.324 and -0.472 in assay [2]; 0.576 and 0.268 in assay [3]; -1.19 and -1.46 in assay [5]; -1.5 and -1.29 in assay [6]; -1.59 and -0.277 in assay [7]. Besides, the composite z-score in assay [8] was -2.7 and -1.75; in assay [9] it was -1.37 and -0.856; in [10] it was -2.04 and -0.759; in assay [11] it was -0.829 and -1.4; in assay [13], -1.68 and -1.07; in [14], -0.692 and -1.45. Also, the composite z-score is -0.898 and -1.11 in assay [15]; -0.328 and -0.268 in assay [16]; -0.0553 and -0.0709 in assay [17]; -0.564 and -0.908 in [18]; -0.104 and -0.362 in assay [19]; -1.14 and -0.617 in assay [20]. The z-score in [4] was -0.668 (inactive) and -2.09 (inactive); in assay [12] it was 0.0695 and 0.896.
`CC[C@@H]1C(Sc2ccccc2)C(C(=O)O)[C@H](c2ccc(C)cc2)N1S(=O)(=O)c1ccc(C)cc1` (stereo not given in full): the composite z-score in assay [1] is 1.68 and 1.07; in assay [2], 0.46 and -0.127; in [3], 0.731 and 0.46; in [5] it was 0.617 and 0.881; in assay [6], 0.414 and 1.14; in assay [7], -0.233 and 0.267. For the same compound, the composite z-score in assay [8] was 0.437 and 0.874; in assay [9], -0.72 and 0.0831; in assay [10], 0.653 and 0.302; in assay [11], 1.1 and 1.34; in assay [13], -0.311 and 0.047; in assay [14], 1.98 and 1.65. The composite z-score in assay [15] is 0.345 and 0.527; in assay [16] it was 0.138 and 0.155; in assay [17], 0.108 and 0.116; in assay [18], 0.942 and 0.002; in [19], 1.06 and 1.19; in assay [20], 0.836 and 1.14. Also, the z-score was -0.0623 (inactive) and -0.895 (inactive) in [4]; -0.17 and -0.556 in assay [12].
For `O=C1[C@H]2[C@H]3[C@H](O)[C@H](O)CC(=NOCc4ccccc4)[C@H]3CC[C@H]2C(=O)N1Cc1ccccc1`, the composite z-score in [1] was 0.424; in assay [2] it was -0.276; in assay [3], -0.476; in assay [5] it was 0.185; in [6] it was -0.601; in assay [7] it was 0.486. The composite z-score in assay [8] is 0.606; in [9], 0.737; in assay [10] it was -0.201; in [11], -0.424; in assay [13], 0.552; in [14], -0.0595. The composite z-score was -0.477 in assay [15]; -0.222 in [16]; -0.0772 in assay [17]; -0.182 in assay [18]; 0.197 in assay [19]; -0.0806 in assay [20]. Also, the z-score in [4] was -2.42 (inactive); in assay [12] it was -0.44.

Values taken from PubChem BioAssay.
